In ChEMBL document CHEMBL4513216, “Probing the Open Global Health Chemical Diversity Library for Multistage-Active Starting Points for Next-Generation Antimalarials” (ACS Infect Dis, 2020):
Screen size: about 69,000 compounds; about 8,600 (12%) showed an effect of 50% or more. Many of the other results were omitted from the sample, so strong results are more common in it than they were.

test system: Plasmodium berghei; assay: Screen against P. berghei liver stage (PbLuc), transformed with Luciferase, at 10uM; type: functional, HepG2; settings: tested at 10 uM

| SMILES | INHIBITION |
| --- | --- |
| CCc1nnc2n1CCN(C=C1NN=C(c3occc3C)O1)C2 | 11.2% |
| Cc1ccc2c(c1)c(C)cc(=O)n2CCCN | -17% |
| CCCNC(=O)N1CCC(c2nnc(Cn3cccn3)n2C2CC2)CC1 | -50.7% |
| CC1CCN(C(=O)C(C)Oc2ccc3c(c2)OCO3)CC1 (stereo not given) | -20.5% |
| CC(=O)N(C)CCCc1cc(-c2ccccc2)no1 | 24.75% |
| c1cc(CN2C[C@H](OCC3CCOCC3)[C@H]3COC[C@H]32)cs1 | 9.65% |
| O=S1(=O)NC(c2ccnc(N3CCCC3)n2)=Nc2ccccc21 | 33.2% |
| Cn1nc(C(=O)N2CCOCC2)c2c1CN(CC1CC1)C2 | 48.4% |
| COCCCNC(=O)Nc1c(C)cccc1C(C)C | -19.1% |
| Cc1nc(C2CCCN(C(=O)c3cnn(C4CCCCC4)c3)C2)no1 (stereo not given) | -25.9% |
| O=C(CN(CC(O)c1ccc(F)cc1)C1CC1)NC1CCOCC1 (stereo not given) | 22.6% |
| COc1cccc(CN2CCN(c3noc(C(C)C)n3)CC2)c1F | -21.8% |
| Cc1ccsc1CN1CC[C@H]2OCC[C@@]2(C(=O)N2CCCO2)C1 | 37.2% |
| CCC(C)NC(=O)c1cncc(Br)c1 (stereo not given) | -76.5% |
| Cc1noc(C(C)C)c1C(=O)NCCC(=O)N1CCCCC1 | -18% |
| COC(=O)CCNC(=O)c1nnn(-c2ccc(C)cc2)c1C1CC1 | 49.8% |
| c1cc(CN2CCC(c3nnc4n3CCCCC4)CC2)c2c(c1)OCO2 | 29.7% |
| O=C1[C@@H]2CCN(Cc3ccncc3)C[C@@H]2OCCN1c1ccccc1 | 55.2% |
| CCCNC(=O)c1ccc(NC(=O)c2cccc(OCC)c2)cc1 | 23.5% |
| CC(C)(O)CCc1cccc(C(=O)NCc2cnn3cccnc23)c1 | 54.5% |
| O=C(Cc1ccccn1)N1CCC2(CC1)CN(CC1CC1)C(=O)CO2 | 15.3% |
| Cc1noc([C@@H]2C[C@H](NC(=O)NC3CCCCC3)CN2C)n1 | 22.2% |
| O=C(O)c1ccc(-c2cscn2)cc1 | -36.1% |
| CC(C)(C)c1ncc2c(n1)CN(c1cc(NCCO)nc(N)n1)C2 | 3.84% |
| Cc1noc([C@H]2COC[C@H]3CN(C(=O)Cc4ccccc4F)C[C@H]32)n1 | 12.7% |
| NS(=O)(=O)CCN1CCN(c2ccccc2O)CC1 | -24.7% |
| CCOc1cccc(C(=O)N(CCC#N)Cc2ccccn2)c1 | 51.7% |

| SMILES | INHIBITION |
| --- | --- |
| Cc1cnc(C(=O)N2C[C@H]3CN(Cc4nccs4)C[C@H]3C2)cn1 | 81.5% |
| Cc1ncc(CN2CC[C@@](C)(O)[C@H](Oc3cccc(F)c3)C2)cn1 | 56% |
| CN(C)C(=O)CN1C[C@H]2CC[C@@H](C1)N(C(=O)CCCn1cncn1)C2 | 8.07% |
| Cc1cnn(C2CN(CC(O)COc3ccc(C#N)cc3)C2)c1 (stereo not given) | 72.7% |
| CC(C)c1cc(CN2CCNCC2)no1 | 30.8% |
| CCc1nn(C)c2[nH]nc(NC(=O)c3cccnc3OC)c12 | 43.1% |
| CCC(C(=O)NCc1cc(N2CCOCC2)ncn1)n1cccn1 (stereo not given) | 36.7% |
| COc1c(C2CCCN2C(=O)c2c[nH]c3ncccc23)c(C)nn1C (stereo not given) | 44.3% |
| Cc1cc(NC(=O)CNCc2csc(-c3cnccn3)n2)ccc1Cl | 52.2% |
| Cc1cc(CN2CCN(C(=O)NCc3ccc(C)s3)CC2)on1 | -24.2% |
| CN1CCN([C@@H]2CCN(C3CCOC3)[C@H]2Cc2cnn(C)c2)CC1 (stereo not given in full) | 24.9% |
| CN(C)CC1CN(Cc2cc(Cl)cc3cccnc23)CCO1 (stereo not given) | 23.4% |
| Cc1nn(CC(=O)O)c(C)c1NS(=O)(=O)c1cccc2ccccc12 | 2.97% |
| COCC1CN(C(=O)c2cccn2C)Cc2nccn2C1 (stereo not given) | 42.1% |
| CN(Cc1ccncc1)C(=O)NCc1nnc2n1CCCCC2 | -4.94% |
| CC(C)NC(=O)CCNC(=O)CCc1cc(Cl)cs1 | 62.8% |
| N#Cc1cnn(-c2ccc(C(=O)Nc3ccccn3)cc2)c1N | 28.7% |
| Cc1cnc(CCNC(=O)C2CCN(S(=O)(=O)c3ccc(F)cc3)C2)s1 (stereo not given) | -21.8% |
| Cc1cc(S(=O)(=O)NC(C)(C)CN)c(F)cc1F | 37.6% |
| c1ccc2sc(N3CCN(c4ncnc5c4CCC5)CC3)nc2c1 | 79.9% |
| CCN1CCCn2c(nc(CNC(=O)c3ccsc3)cc2=O)C1 | 58% |
| CCn1ccnc1CN1CCN(C(C)C(=O)NCC(F)(F)F)CC1 (stereo not given) | 19.7% |
| CCCC(=O)NCCc1cc(N2CCN(C(C)=O)CC2)nc(C2CC2)n1 | 46% |
| CC1(C2CCN(CC(N)=O)CC2)CN(Cc2ccccc2)C(=O)O1 (stereo not given) | 1.5% |
| Cc1cc(C(=O)N2CCn3c(COCC4CCCC4)cnc3C2C)on1 (stereo not given) | 37.3% |
| COc1cccc([C@H]2CN(C(=O)c3nnc4n3CCCC4)C[C@@H]2N)c1 | 58.1% |
| O=C(CCc1cc2n(n1)CCCN(C(=O)c1ccncc1)C2)NC1CC1 | 43.2% |

| SMILES | INHIBITION |
| --- | --- |
| COCc1nc(C(=O)NS(=O)(=O)c2ccc(OC)c(C)c2)cs1 | 52.6% |
| O=C(O)c1cccc(CN2CCCC(c3ccn[nH]3)C2)c1 (stereo not given) | 21.45% |
| N#Cc1ccc(CN2CCCCC2Cn2cccn2)cc1 (stereo not given) | -32% |
| COCC1CN(Cc2cccc(C#N)c2)Cc2nccn2C1 (stereo not given) | 25.1% |
| COCC1CCCN(c2cncc(OCc3ccccc3)n2)C1 (stereo not given) | 26.5% |
| CC(C)Nc1nc2c(c(NC3CC3)n1)CCN(C(=O)C1CCOC1)CC2 (stereo not given) | 34.3% |
| CCC(=O)NCc1ccc(N2CCCCC2)cc1 | -0.578% |
| c1ccc(OCc2noc(CN3CCN(C4CCCC4)CC3)n2)cc1 | 40.9% |
| Cc1csc(N2CCN(C(=O)CCCNc3ncccn3)CC2)n1 | 26.4% |
| Cc1ccc(C2(O)CCN(C(=O)Cn3cc(C)c(=O)[nH]c3=O)CC2)nc1 | 30.9% |
| CCn1nc2c(cc1=O)CN(Cc1nc(-c3ccsc3)no1)CC2 | 7.7% |
| Cc1ccc(CN2CCC(c3cnccn3)CC2)s1 | 18.9535% |
| CCn1cc(C(=O)NCCc2nc(-c3ccc(C)cc3)n[nH]2)c(C)n1 | 12.8% |
| O=C(NCC1CC1)c1c2c(N3CCCC3)ncnc2n2ccccc12 | 33.4% |
| Cc1nc(C)n(CC2CCCN2Cc2nc(-c3ccsc3)no2)n1 (stereo not given) | 46.8% |
| Cc1ccccc1C(C(=O)N(C)CCc1cn[nH]c1)N(C)C (stereo not given) | 54.4% |
| CC(c1ccccn1)N(C)Cc1ccc(CCC(C)(C)O)cc1 (stereo not given) | 36.6% |
| CNC(=O)[C@@H](CC(C)C)N1CCC[C@H]1C(=O)N(C)Cc1ccccc1 | 25.3% |
| CC(C)[C@H]1CN(Cc2ccccn2)C[C@@H]1NS(=O)(=O)C1CC1 | 67.5% |
| Cc1cc(C(F)(F)F)cc(=O)n1Cc1nc(C(C)C)no1 | 23% |
| CNc1ncc(-c2ccnn2C2CCN(C(C)=O)CC2)cn1 | 42.6% |
| O=C1N(Cc2cccc(F)c2)CCC12CCN(c1ccccn1)CC2 | -15.9% |
| Cc1ccccc1-c1cc(C(=O)N2CCCC(n3ccnc3C)C2)[nH]n1 (stereo not given) | 66.7% |
| COc1ccccc1N1CCC(CNS(=O)(=O)c2cccc(C#N)c2)C1 (stereo not given) | -4.94% |
| CNC(=O)CC1CCN(Cc2nc(-c3cccc(Cl)c3)oc2C)CC1 | 13.5% |
| Cc1noc([C@@H]2C[C@H](NC(=O)NC(C)C)CN2C)n1 | 50.2% |
| CCC1(CC)CC(=O)N(CC(O)c2ccc(F)cc2)C1=O (stereo not given) | -15% |

| SMILES | INHIBITION |
| --- | --- |
| CCOCCCNC(=O)C1(C)CCC(=O)N1c1ccccc1F (stereo not given) | 37.4% |
| Cc1cc(C(=O)N2CCc3nnc(N)cc3C2)c(C)n1-c1cccnc1 | 11.8% |
| O=C1CCC2(CCCN(c3ncc(F)cn3)CC2)N1CC1CC1 (stereo not given) | -57.6% |
| O=C(c1cscn1)N1C[C@H]2CCC[C@@]2(COCc2ccccn2)C1 | 64.7% |
| Cc1cc(C)nc(N2CCCC(c3nccn3CCCN(C)C)C2)c1 (stereo not given) | 17.1% |
| CC(NC(=O)NCCCN(C)S(C)(=O)=O)c1ccc(F)cc1 (stereo not given) | 58.5% |
| Cc1nc(C)c(C(=O)N2CCCC2(C)C(=O)NC2CCCC2)o1 (stereo not given) | 46.2% |
| O=C(NC1CC(=O)N(C2CC2)C1)c1ccc(Cl)s1 (stereo not given) | 33.1% |
| O=C(O)CCCc1ccc2c(c1)CC(=O)N2 | 24.2% |
| O=C1OCCN1c1cccc(CNS(=O)(=O)Cc2ccc(F)cc2)c1 | 18.9% |
| COc1cccc(OCC(=O)NS(=O)(=O)c2ccc(Br)s2)c1 | 17.5% |
| CS(=O)(=O)NCc1noc2c1CN(C(=O)C1CCC1)CC2 | 18.6% |
| O=C(c1ccc2nncn2c1)N1CCCC(n2ccnc2)C1 (stereo not given) | 16.9% |
| Cc1ccc(-c2nc(CN(Cc3cccs3)C3CCS(=O)(=O)C3)cs2)o1 (stereo not given) | 87.6% |
| Cc1nc2n(n1)CC(NCc1cc(Cl)c3c(c1)OCCO3)CC2 (stereo not given) | 13.6% |
| CNC(=O)c1sc2ccccc2c1CC1CCCN1Cc1cnc(C)s1 (stereo not given) | 24.69% |
| N#Cc1cccc(S(=O)(=O)Nc2c(F)cccc2N2CCCC2)c1 | 50.1% |
| CN(C(=O)c1cn(C)cn1)[C@@H]1CCC[C@@H](Oc2ccccc2)[C@@H]1O | 60.5% |
| O=C(C1CCCCC1)N1CCCC2(CCN(c3cnccn3)CC2)C1 | -2.35% |
| CS(=O)(=O)N[C@@H]1CN(Cc2ccco2)C[C@@H]2CCCO[C@@H]21 | 5.96% |
| Cc1nc2c(C)cccc2cc1C(=O)N1CCC2(CCN(C)CC2)C1 | -17.7% |
| COc1c(CNCc2cccnc2N2CCCCC2)c(C)nn1C | -91.6% |
| COc1ccc(CN2CCC3(CCCN(C)C3=O)C2)c(OC)c1C (stereo not given) | 5.75% |
| CCCN(CC)C(=O)c1cc2c(c3ccccc3n2C)n1C(=O)N(C)C | 11.9% |
